Measured values taken from PubChem BioAssay (NCI).
The panel holds about 83,000 compounds, 20% with a hit somewhere; the sample as a whole holds those more often.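 A percent growth of 40 corresponds to 60% growth inhibition; 0 means no net growth; -100 means all cells died. Active threshold: below 10.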 The source made the active and inactive calls.

How the values were obtained:
Test in all cases: NCI-60 one-dose screen, 48 h (100 = growth as untreated, 0 = no growth, -100 = all killed)
Conditions in all cases: 10 µM unless noted
[1] = system: NCI-H23 lung
[2] = system: NCI-H226 lung
[3] = system: NCI-H322M lung
[4] = system: NCI-H460 lung
[5] = system: HOP-92 NSCLC
[6] = system: NCI-H522 lung
[7] = system: A549/ATCC NSCLC
[8] = system: 786-0 renal
[9] = system: COLO 205 colon
[10] = system: HOP-62 NSCLC

Measured: growth

Nc1nc2c3ccncc3cc(-c3cccc(Cl)c3)c2c2cnccc12
inactive: [1] 66.8% | [2] 33.1% | [3] 70.4% | [4] 12.9% | [5] 50.3% | [6] 48.4% | [7] 28.3% | [8] 21.3% | [9] 20.9%

CC(C)(C)c1ccc(OCCCCCCCN2CCNCC2)cc1
active: [4] -14.9% | [9] -60.9%
inactive: [1] 51.9% | [2] 70.3% | [3] 53.6% | [5] 33.3% | [6] 72.9% | [7] 44.9% | [8] 23.9%

COc1cccc2c1C(=O)c1c(O)c3c(c(O)c1C2=O)C[C@@](O)(C(=O)CO)C[C@@H]3OC1C[C@H](N)[C@H](O)[C@H](C)O1 (stereo not given in full)
active: [1] -33.5% | [2] -40.5% | [3] -2.94% | [4] 0.418% | [5] -26.2% | [6] -61.1% | [7] 8.81% | [8] 6.46% | [9] -81.6%

c1cc(N2CCCC2)c2nc(-c3[nH]ncc3Nc3ncnc4[nH]ccc34)[nH]c2c1
active: [1] -45.3% | [2] -40.4% | [3] -21.1% | [4] -4.99% | [5] -1.33% | [6] -11.3% | [7] -7.17% | [8] -26.1% | [9] -65.9%

Cc1cc(N=O)cc(C(C)(C)C)c1O
inactive: [1] 97% | [2] 85.8% | [3] 95.6% | [4] 101% | [5] 73% | [6] 90.2% | [7] 73.5% | [8] 103% | [9] 92.3%

C/C(Cc1ccc(Cl)cc1)=C(/c1ccc(Cl)cc1)c1ccc(OCCN2CCCC2)cc1
inactive: [1] 78.7% | [2] 96.4% | [3] 93.4% | [4] 35.9% | [5] 60.8% | [6] 73.7% | [7] 69.8% | [8] 86% | [9] 61.6%

COc1cccc(-c2nn(-c3ccccc3)cc2-c2ccnc(NCCCNS(=O)(=O)c3cccc(F)c3)c2)c1
inactive: [1] 30.2% | [2] 21.7% | [3] 53.9% | [4] 24.5% | [7] 27.4% | [8] 31.6% | [9] 11.9%
active: [5] 6.39% | [6] 9.36%

COc1ccc2c(c1)c(-c1nc(-c3c[nH]c4ncccc34)cs1)cn2CCCN1CCCCC1
inactive: [1] 73.1% | [2] 70.8% | [3] 56.4% | [10] 37.4% | [5] 24.9% | [6] 67.6% | [7] 41.3%
active: [4] 5.78% | [8] -75.1% | [9] -74.9%

C=C(C)[C@@H]1CC[C@]2(C)[C@H](CC=C3[C@@H]4CC(C)(C)CC[C@]4(C(=O)OC)CC[C@]32C)[C@@]1(C)CC/C(N)=N/O
active: [1] 8.68% | [2] 2.13% | [7] -28.8%
inactive: [3] 85.6% | [4] 74.9% | [5] 45.9% | [6] 33.5% | [8] 66.6% | [9] 35.6%

CC(C)(C)CC(C)(C)c1ccc(OCCOCC[N+](C)(C)CC(=O)[O-])cc1
inactive: [1] 108% | [2] 105% | [3] 111% | [4] 110% | [5] 105% | [6] 103% | [7] 101% | [8] 106% | [9] 105%

C=C1C(=O)O[C@H]2[C@H]1CC/C(COC(=O)N[C@H](Cc1c[nH]c3ccccc13)C(=O)OC)=C\CC[C@@]1(C)O[C@@H]21
active: [5] 3.25% | [6] -71.4% | [8] -56.3% | [9] -36.2%
inactive: [1] 68.8% | [2] 85.6% | [3] 86.3% | [10] 64.6% | [4] 64% | [7] 82.4%

CN(C)c1ccc(N=C2C=CC(=O)C=C2)cc1
inactive: [1] 84.5% | [2] 95.1% | [3] 75% | [4] 97.1% | [5] 77.5% | [6] 72% | [7] 102% | [8] 98.4% | [9] 36.3%

COc1cc(-c2cc3ncccc3c3nc(OCCN(C)C)c4cccnc4c23)cc(OC)c1OC
active: [2] -5.43% | [4] -50.8% | [5] -8.69% | [6] 7.46% | [7] -37.7% | [8] -88.5% | [9] 3.65%
inactive: [1] 13.4% | [3] 17.9%

Cn1cnc2c1c(=O)n(CCC(=O)Nc1ccc(F)cc1)c(=O)n2C
inactive: [1] 95.8% | [2] 106% | [3] 107% | [4] 108% | [5] 96.4% | [6] 87.3% | [7] 89.1% | [8] 94.8%

O=C(/C=C/c1ccc2ccccc2c1)Nc1ncc(Cc2ccccc2)s1
inactive: [1] 80.3% | [2] 46% | [3] 46.3% | [4] 30.8% | [5] 78.2% | [6] 72.8% | [7] 21.6% | [8] 34.2% | [9] 55.8%

CC(=O)N1N=C(c2ccc(C)cc2)CC1c1ccc(Oc2ccc(Br)cc2)cc1 (stereo not given)
inactive: [1] 83.1% | [2] 90.1% | [3] 73.9% | [4] 98.4% | [5] 89.4% | [6] 83.2% | [7] 81.5% | [8] 80% | [9] 97.7%

CCSc1sc(-c2ccc(C)cc2)nc1[P+](c1ccccc1)(c1ccccc1)c1ccccc1
active: [1] -13.9% | [2] -4.39% | [3] -16.7% | [4] -40.5% | [5] -38.3% | [6] -10.4% | [7] 3.64% | [8] 5.86% | [9] -26%

O=Cc1nc2ccccc2[nH]1
inactive: [1] 97.9% | [2] 97.6% | [3] 110% | [4] 109% | [5] 86.1% | [6] 84.8% | [7] 84.5% | [8] 101% | [9] 106%

CCCC1CCCCN1C(=O)OCC(C)C (stereo not given)
inactive: [1] 152% | [2] 105% | [3] 104% | [4] 107% | [5] 113% | [6] 99.4% | [7] 104% | [8] 106% | [9] 99.7%

Fc1ccc2c(c1)c(-c1nc(-c3c[nH]c4ncccc34)cs1)cn2CCCN1CCCCC1
inactive: [1] 84.9% | [2] 80% | [3] 80.6% | [4] 13% | [5] 45.4% | [6] 94.3% | [7] 65.7% | [8] 61.9%
active: [9] -73.1%

N#Cc1c(-c2ccc(O)cc2)c2c(N)nn(-c3ccccc3)c2[nH]c1=O
inactive: [2] 94.5% | [3] 103% | [10] 100% | [4] 110% | [5] 96.6% | [6] 91.3% | [7] 117% | [8] 107% | [9] 122%

Nc1c2c(nc3ccc(Cl)cc13)CC(c1ccccc1)CC2=O (stereo not given)
inactive: [2] 85% | [3] 62.1% | [10] 53.9% | [4] 15.2% | [5] 84.6% | [6] 41.1% | [7] 56.7% | [8] 55.1% | [9] 39.3%

Cc1cc2nc3c4cc(Cl)ccc4n(CCN(C)C)c3nc2cc1C
inactive: [2] 10.4% | [5] 25.8% | [6] 19.7% | [8] 14.3%
active: [3] 9.53% | [4] 1.36% | [7] 3.82% | [9] -49.6%

c1ccc2c(-c3nc(-c4c[nH]c5ncccc45)cs3)c[nH]c2c1
inactive: [2] 97.9% | [3] 91.1% | [10] 83.2% | [4] 115% | [5] 65.7% | [6] 85.2% | [7] 100% | [8] 93.4% | [9] 66.3%

C#Cc1cc2c(N)c(C(=O)c3cc(OC)c(OC)c(OC)c3)[nH]c2cc1OC
active: [5] -4.39% | [6] -4.05% | [9] -16.3%
inactive: [2] 50% | [3] 43.2% | [10] 24.4% | [4] 15.6% | [7] 45.4% | [8] 46.8%

C=C(C)[C@@H]1CC[C@]2(C(=O)N3CCN(C)CC3)CC[C@]3(C)[C@H](CC[C@@H]4[C@@]5(C)C/C(=C/c6ccc(C(F)(F)F)cc6)C(=O)C(C)(C)[C@@H]5CC[C@]43C)[C@@H]12
inactive: [2] 101% | [3] 96.5% | [10] 96.6% | [4] 97.9% | [5] 78.1% | [6] 94.4% | [7] 92.6% | [8] 90.3% | [9] 105%

N#CC1c2ccccc2-c2ccccc2N1C(=O)c1ccccc1 (stereo not given)
active: [9] -1.39%
inactive: [2] 17.8% | [3] 57% | [10] 48.7% | [4] 18.1% | [5] 45.2% | [6] 14.5% | [7] 31.8% | [8] 17%

C=C(C)[C@@H]1CC[C@]2(C)[C@H](CC=C3[C@@H]4CC(C)(C)CC[C@]4(C=O)CC[C@]32C)[C@@]1(C)CCCN
inactive: [2] 85.5% | [3] 86.5% | [10] 88.9% | [4] 86.3% | [5] 62% | [6] 91.8% | [7] 77.6% | [8] 90.4%
active: [9] -62.3%

Brc1ccc2c(c1)c(-c1nc(-c3c[nH]c4ncccc34)cs1)cn2CCCN1CCCCC1
inactive: [2] 71.2% | [3] 39.1% | [5] 31.7%
active: [4] -67.7% | [6] -3.42% | [7] -69.6% | [8] -74.8% | [9] -77.4%
